Experimental data as given in PubChem BioAssay (NCI).
The panel holds about 83,000 compounds, 20% with a hit somewhere; the sample as a whole holds those more often.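 Activity criterion: percent growth below 10, measured after cells in 96-well plates were exposed to a single compound concentration for 48 hours.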 Unmarked numbers belong to inactive results. Activity calls are given as the source filed them.

Tests used:
Assay in all cases: NCI-60 one-dose screen, 48 h (100 = growth as untreated, 0 = no growth, -100 = all killed)
Settings in all cases: 10 µM unless noted
HCT-15 colon = tested on: HCT-15 colon
HT29 colon = tested on: HT29 colon
SNB-75 CNS = tested on: SNB-75 CNS
SNB-19 CNS = tested on: SNB-19 CNS
U251 CNS = tested on: U251 CNS
PC-3 prostate = tested on: PC-3 prostate
SK-MEL-5 melanoma = tested on: SK-MEL-5 melanoma
UACC-62 melanoma = tested on: UACC-62 melanoma
LOX IMVI melanoma = tested on: LOX IMVI melanoma
SK-MEL-28 melanoma = tested on: SK-MEL-28 melanoma

| SMILES | growth (HCT-15 colon) | growth (HT29 colon) | growth (SNB-75 CNS) | growth (SNB-19 CNS) | growth (U251 CNS) | growth (PC-3 prostate) | growth (SK-MEL-5 melanoma) | growth (UACC-62 melanoma) | growth (LOX IMVI melanoma) | growth (SK-MEL-28 melanoma) |
| --- | --- | --- | --- | --- | --- | --- | --- | --- | --- | --- |
| CC(C)=CCC[C@](C)(O)[C@H]1CC[C@]2(C)[C@@H]1CC[C@@H]1[C@@]3(C)CC[C@H](OC(=O)CCC(=O)O)C(C)(C)[C@@H]3CC[C@]12C | 19.3% [100 µM] | 2.98% [100 µM] (active) | 43.3% [100 µM] | 24.1% [100 µM] | 2.41% [100 µM] (active) | 27.4% [100 µM] | -41.3% [100 µM] (active) | -75.4% [100 µM] (active) | -64.1% [100 µM] (active) |  |
| CCc1ccc(C2=C/C(=C/c3ccccc3)C(=O)N2CCc2ccc(S(N)(=O)=O)cc2)cc1 | 108% | 117% | 66.3% | 93.9% | 99.7% | 99.9% | 98.1% | 95.2% | 94.9% |  |
| O=C(CCN1CCCCC1)c1ccc2ccccc2c1 | 103% | 99.7% | 93.6% | 103% | 93.3% | 97.6% | 97% | 97.2% | 93.3% |  |
| O=C1/C(=C/c2ccc(OCc3ccccc3)cc2)Oc2cc(OCCN3CCCCC3)ccc21 | 14% | 33.2% | 83% | 94.3% | 69.8% | 74.9% | 61.6% | 61% | 52.3% |  |
| COc1ccc(OC)c([N+](=O)[O-])c1C(=O)CNC(C)=O | 95.8% | 109% | 107% | 93.5% | 97% | 101% | 101% | 95.8% | 103% |  |
| N#C/C(C(=O)c1ccccc1)=C1/C(=O)Nc2ccccc21 | 106% | 102% | 66.9% | 98.8% | 103% | 97.6% | 95.6% | 94.6% | 104% |  |
| Cc1ccc(-n2nc3n(/c2=N\C(=O)NS(=O)(=O)c2ccc(C)cc2)CCN3C2=NCCN2)cc1 | 105% | 107% | 85.6% | 99.2% | 105% | 96.4% | 105% | 95.9% | 113% |  |
| Cc1ccc2c(c1)C(C)Cc1c(Cl)ncnc1N2C (centres undefined) | 8.93% (active) | -8.76% (active) | 50.3% | 30.4% | 17.9% | 14.1% | -86.7% (active) | 7.38% (active) | -58.1% (active) |  |
| O=C(Nc1cccc(C2=NCCN2)c1)c1cccc(C(=O)Nc2cccc(C3=NCCN3)c2)c1 | 97.6% | 110% | 86.2% | 98% | 101% | 99% | 99.1% | 94.3% | 91.4% |  |
| O=C(NCCO)c1cccnc1 | 113% | 91.5% | 92.9% | 101% | 92.7% | 83.4% | 96% | 105% | 95% |  |
| Nc1cc(Cl)cc2cccnc12 | 103% | 101% | 79.9% | 109% | 111% | 87.5% | 101% | 103% | 88.1% |  |
| Cn1c(=O)c(C#N)c(-c2ccco2)n2c(S(=O)(=O)Cc3ccccc3)nnc12 | 78.3% | 92.5% | 97.8% | 115% | 82.8% | 112% | 90.1% | 75.5% | 92.3% | 99.1% |
| CSc1nc2c(c(=O)n1C)C1(C(=O)N(Cc3ccccc3)c3ccccc31)c1c(nc(SC)n(C)c1=O)N2 | 84% | 86.2% | 99% | 91.5% | 77.5% | 44.9% | 93% | 93.6% | 101% | 104% |
| Cc1ccc(-c2cc(-c3ccc(C)cc3)nc(NCCNc3ccnc4cc(Cl)ccc34)n2)cc1 | -84.9% (active) | -36% (active) | -30.2% (active) | 16.8% | -84.4% (active) | -22.8% (active) | -93.1% (active) | -79.9% (active) | -92.3% (active) | -83.6% (active) |
| O=C1Cc2c(sc3c(F)cccc23)C(c2ccccc2[N+](=O)[O-])N1 (centres undefined) | 110% | 112% | 90% | 100% | 85.2% | 100% | 97.3% | 87.2% | 97.7% | 120% |
| CC(C)(C)c1cc(C(=O)N2CCC(C(=O)NCCN)CC2)cc(C(C)(C)C)c1 | 103% | 80.5% | 79.4% | 88% | 88.2% | 92.5% | 95.4% | 89.3% | 99.6% | 101% |
| C=C(C)[C@@H]1CC[C@]2(C)[C@H](CC=C3[C@@H]4[C@@H](C)[C@H](C)CC[C@]4(C(N)=O)CC[C@]32C)[C@@]1(C)CCC#N | 9.25% [100 µM] (active) | -32.6% [100 µM] (active) | -5.4% [100 µM] (active) | 16.2% [100 µM] | -59.3% [100 µM] (active) | 12.2% [100 µM] | -87.9% [100 µM] (active) | -63.9% [100 µM] (active) | -92.9% [100 µM] (active) | -67.8% [100 µM] (active) |
| O=[N+]([O-])c1cc([N+](=O)[O-])c(C(F)(F)F)cc1NN=C(c1ccc(O)cc1)c1ccc(O)cc1 | 13.7% | 91.6% | 92.7% | -4.43% (active) | 26.2% | 51.1% | -96.7% (active) | 60.6% | 14% | 94.8% |
| CCN(CC)c1ccc2cc(C(Nc3ccc(Br)c(C(F)(F)F)c3)c3nnnn3C(C)(C)C)c(=O)oc2c1 (centres undefined) | 94.8% | 85.9% | 67.7% | 86.1% | 86.6% | 79.7% | 84.7% | 88.8% | 98% | 104% |
| COc1cc2c(=O)[nH]c3cc([N+](=O)[O-])ccc3c2cc1[N+](=O)[O-] | 46% | 30.6% | 36.5% | 58.3% | 37.8% | 55.2% | 41.3% | 41.4% | 36.7% | 78.5% |
| CCOC(=O)Nc1ccc2c(c1)/C(=N\NC(=S)NC)c1ccccc1-2 | 66.7% | 88% | 96.2% | 71.8% | 62% | 81.8% | 73.5% | 71.9% | 67.1% | 82.7% |
| CCCCCCCCCCCCCC[n+]1cccc(C(N)=O)c1 | 67.6% | 0.436% (active) | -57.2% (active) | -69.4% (active) | -72.7% (active) | -29% (active) | -90.9% (active) | 1.18% (active) | 15.7% | 28.5% |
| CC(=O)n1cc(C=O)c2ccccc21 | 106% | 97.7% | 81.7% | 100% | 86.3% | 93.5% | 97.2% | 94.2% | 93.8% | 105% |
| O=C(O)c1cc([N+](=O)[O-])ccc1Br | 98.4% | 103% | 89.5% | 99.1% | 96.3% | 100% | 98.9% | 91.9% | 94.7% | 97.8% |
| CCN(CCNc1ccc(C)c2sc3cc(Cl)ccc3c(=O)c12)CC(C)O (centres undefined) | -42.8% (active) | -28.5% (active) | 66.5% | 58.5% | 18% | 48.5% | -98.1% (active) | -70.3% (active) | -83.4% (active) | -64.5% (active) |
